Results: PubChem BioAssay AID1211 (NMMLSC, 2008)
Activity calls are given as the source filed them. No rule for the calls is given here.

Target: Estrogen receptor (Homo sapiens) (UniProt P03372)
Assay: displacement of fluorescent estrogen from ERalpha – cell-based, Cos7 ERalpha-GFP, flow cytometry, primary screen (AID 1211);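 also: 0% = DMSO vehicle wells and 100% = no E2-Alexa633 signal left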
Details: fluorescent ligand competition, stronger effect = higher value

Chain of Estrogen receptor (Homo sapiens) (P03372 whole entry, looked up): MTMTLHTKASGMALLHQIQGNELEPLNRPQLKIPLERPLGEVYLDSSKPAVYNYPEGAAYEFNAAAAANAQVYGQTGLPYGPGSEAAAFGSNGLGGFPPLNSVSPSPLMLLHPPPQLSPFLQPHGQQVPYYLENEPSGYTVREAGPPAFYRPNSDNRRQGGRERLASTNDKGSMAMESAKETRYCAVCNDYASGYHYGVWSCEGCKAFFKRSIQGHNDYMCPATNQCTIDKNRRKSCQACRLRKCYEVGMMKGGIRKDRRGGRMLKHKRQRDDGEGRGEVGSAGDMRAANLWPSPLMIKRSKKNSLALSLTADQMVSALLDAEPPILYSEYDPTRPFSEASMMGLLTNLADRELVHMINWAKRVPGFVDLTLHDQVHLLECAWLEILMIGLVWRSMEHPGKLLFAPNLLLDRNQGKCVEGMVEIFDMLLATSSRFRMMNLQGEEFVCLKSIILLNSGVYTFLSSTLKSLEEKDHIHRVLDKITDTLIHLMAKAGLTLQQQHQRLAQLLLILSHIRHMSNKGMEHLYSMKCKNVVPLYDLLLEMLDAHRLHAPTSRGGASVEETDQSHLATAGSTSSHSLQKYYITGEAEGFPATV

Structure (SMILES) | inhibition of ligand binding (at 10 µM) | inhibition of ligand binding (binding inhibition, at 0.1 µM) [%]
COc1ccc(N=C2NC(=O)S/C2=C\c2ccc(N(C)C)cc2)cc1 | 39% (inactive) | 8
COc1ccc(C2Nc3ccccc3C(=O)N2c2ccc(F)cc2)cc1CSc1ccccn1 (stereo unspecified) | 10% (inactive) | 28
O=C(Nc1ccc2oc(-c3ccc4ccccc4c3)nc2c1)c1cccs1 | 32% (inactive) | 51
CCn1nnc(NC(=O)CSc2ccc(Cl)cc2)n1 | 7% (inactive) | 10
Nc1nc2c(s1)CCc1c-2cnn1-c1ccccc1 | 13% (inactive) | 21
CSc1nc2c(c(=O)[nH]1)C(c1cccs1)C1=C(CCCC1=O)N2 (stereo unspecified) | 28% (inactive) | 30
Cc1nnc(N/N=C/c2ccc(O)c([N+](=O)[O-])c2)[nH]c1=O | 32% (inactive) | 20
COc1ccc(-c2nc3ccc([N+](=O)[O-])cc3o2)cc1 | 28% (inactive) | 52
O=C(Nc1ccc(O)cc1)C1CC=CCC1 (stereo unspecified) | 6% (inactive) | 9
O=C(COC(=O)CN1C(=O)c2ccccc2C1=O)Nc1ncc(Cl)cc1Cl | 7% (inactive) | 14
O=C(Nc1cccc(-c2cnc3ccccc3n2)c1)c1cccc(NC(=O)c2ccco2)c1 | 68% (active) | 23
O=C(O)c1ccc(Cl)c2c1C1C=CCC1C(c1ccccn1)N2 (stereo unspecified) | 43% (inactive) | 10
O=C(Cc1ccc(S(=O)(=O)N2CCOCC2)s1)Nc1nc2c(s1)CCCC2 | 46% (inactive) | 32
Oc1ccc(-c2cn3c(n2)SCC3)cc1 | 37% (inactive) | 22
Cc1nc2sccn2c1-c1nc(-c2cc3ccccc3o2)cs1 | 4% (inactive) | 22
COc1cc(-c2nc3ccc4ccccc4c3c3c2CCC3)ccc1O | 46% (active) | 87
C=CCn1c(COc2cccc(C)c2)nnc1SCC(=O)NC(=O)NCc1ccco1 | 9% (inactive) | 31

Structure (SMILES) | inhibition of ligand binding (at 10 µM) | inhibition of ligand binding (binding inhibition, at 0.1 µM) [%]
Oc1ccc(N=Cc2ccc(O)c(O)c2)cc1 | 0% (inactive) | 41
COC(=O)c1ccc2c(=O)n(CC3CCCO3)c(SCC(=O)Nc3ccccc3Cl)nc2c1 (stereo unspecified) | 45% (inactive) | 37
Cc1ccc(C(=O)NCC(=O)OCC(=O)c2c(N)n(C)c(=O)n(C)c2=O)s1 | 14% (inactive) | 5
O=C(NCCN1CCOCC1)c1cnn2c(-c3ccccc3)cc(-c3ccccc3)nc12 | 0% (inactive) | 8
CCOC(=O)Cc1cc(-c2ccc(O)cc2)nc2ccc3ccccc3c12 | 37% (inactive) | 15
O=C(CSc1nc2scc(-c3ccco3)c2c(=O)n1-c1ccccc1)NCC1CCCO1 (stereo unspecified) | 0% (inactive) | 21
CCCCCCNC(=O)c1cc(-c2ccco2)nc2ccccc12 | 40% (inactive) | 44
Cc1nnc(NC(=O)CSc2nc3c(c(=O)n2CCc2ccccc2)SC(C)C3)s1 (stereo unspecified) | 23% (inactive) | 61
O=C(COC(=O)CCOc1ccccc1)NCc1ccco1 | 50% (inactive) | 57
O=C(c1cc2ncc(Br)cn2n1)N1CCN(C(=O)c2ccco2)CC1 | 2% (inactive) | 15
CCOc1cc(N2CCOCC2)c(OCC)cc1NC(=O)c1cc(-c2ccco2)nc2ccccc12 | 24% (inactive) | 4
Cc1nc2cc(-c3ccsc3-n3c(C)ccc3C)[nH]n2c(=O)c1Cl | 30% (inactive) | 54
CC1(C)N=C(N)N=C(N)N1c1ccc(C(=O)O)cc1 | 35% (inactive) | 21
Cc1cc(NC(=O)CSc2cn(CCNC(=O)c3ccc(Cl)cc3)c3ccccc23)no1 | 15% (inactive) | 37
Cc1nc2ccccc2c(=O)n1/N=C/c1c(O)ccc2oc3c(c12)CCCC3 | 48% (inactive) | 52
O=C(NC1CCN(C(=O)N2c3ccccc3Sc3ccccc32)CC1)c1ccccc1Cl | 36% (inactive) | 37
